# Results filed as inconclusive are left out. Unmarked numbers belong to inactive results. Activity calls are given as the source filed them. Calls come from the whole dose curve; as a rule, active = well fitted inhibition curve with a large enough effect; inconclusive = small, poorly fitted or top-dose-only effect, or effect the other way; inactive = flat fitted curve, though single readings scatter.
# Target: Ubiquitin carboxyl-terminal hydrolase 2 (Homo sapiens) (UniProt O75604)
# Assay: Ub-rhodamine 110 based assay for inhibitors Ubiquitin-specific Protease USP2a; note: nearly all actives have a fitted effect of over 50% in size
# Settings: USP2a Ub-rhodamine110 cleavage, fluorescence; series mostly up to 38.3 µM; activity change, negative = inhibition: at the top concentration
# Summary of the method: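 5 nM USP2a preincubated with compounds for 30 min at RT in 20 mM Tris-HCl pH 8.0, 2 mM CaCl2, 2 mM beta-mercaptoethanol, 0.05% CHAPS. Cleavage of 150 nM Ub-rhodamine 110 read kinetically (Ex 485/Em 531) for 7 min.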
# % is set by controls: 0 for no effect and ±100 for the full control effect; potency is the fitted concentration of half-maximal effect.
# Ubiquitin carboxyl-terminal hydrolase 2 (Homo sapiens), sequence (O75604 whole entry, looked up): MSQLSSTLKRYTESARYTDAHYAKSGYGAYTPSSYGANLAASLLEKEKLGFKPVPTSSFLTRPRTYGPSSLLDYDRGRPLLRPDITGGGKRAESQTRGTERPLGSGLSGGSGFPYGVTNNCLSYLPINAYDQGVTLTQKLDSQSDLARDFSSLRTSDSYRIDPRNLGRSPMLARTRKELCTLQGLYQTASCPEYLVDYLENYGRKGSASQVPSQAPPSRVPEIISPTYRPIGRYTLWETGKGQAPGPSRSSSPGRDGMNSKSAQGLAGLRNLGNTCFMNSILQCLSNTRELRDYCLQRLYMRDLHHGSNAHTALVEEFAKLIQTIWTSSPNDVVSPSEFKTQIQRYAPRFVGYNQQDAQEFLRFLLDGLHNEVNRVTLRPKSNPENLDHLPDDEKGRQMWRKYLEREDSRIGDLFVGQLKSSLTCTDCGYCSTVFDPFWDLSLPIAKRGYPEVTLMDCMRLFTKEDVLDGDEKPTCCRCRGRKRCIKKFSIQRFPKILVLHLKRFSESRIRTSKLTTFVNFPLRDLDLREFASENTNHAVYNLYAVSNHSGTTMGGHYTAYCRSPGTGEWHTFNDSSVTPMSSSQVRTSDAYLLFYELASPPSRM
Compound,"activity change, negative = inhibition [%]",Potency
CCOC(=O)N1CCN(C(=O)CN(c2cccc(C)c2)S(=O)(=O)c2ccccc2)CC1,2.09,
Cc1ccc(S(=O)(=O)N2[C@@H](c3ccc(C(C)(C)C)cc3)C(C(=O)O)=CC[C@H]2c2cccc(Cl)c2)cc1,,5.62 µM (active)
CCc1cc(C(=O)N=Nc2c(O)[nH]c3ccc([N+](=O)[O-])cc23)c2ccccc2n1,,11.2 µM (active)
CCOC(=O)c1sc(NC(=O)Nc2ccccc2)cc1C,-16.1,
CNc1cccccc1=S,,10 µM (active)
O=C(CSc1ccc(Br)c2cccc(Cl)c12)Nc1ccc(S(=O)(=O)Nc2nccs2)cc1,,3.55 µM (active)
CC(C)(C)[C@H]1COC(=O)[C@@H](Cc2ccc(F)cc2)C/C=C\C[C@@H](CC(=O)N[C@H](CO)Cc2ccccc2)C(=O)N1,-1.31,
COc1ccc2[nH]c(=O)c(CN(C)C(=O)C3CCCCC3)cc2c1,-4.5,
O=C(Nc1nnc(SCC(=O)N2CCCC2)s1)C1CC(=O)N(c2ccc(F)cc2)C1 (stereo unspecified),,11.2 µM (active)
O=C(CN1CCC(O)CC1)N1c2ccccc2C=Cc2ccccc21,-2.98,
Cc1noc(NS(=O)(=O)c2ccc(N3CC(O)=C(c4ccccc4)C3=N)cc2)c1C,-8.71,
CC(NC(=O)COc1ccccc1-c1ccccc1)c1ccccc1 (stereo unspecified),-12.3,
CC12CN3CC(C)(CN(C1)C3c1ccc(Cl)cc1Cl)C2O (stereo unspecified),-1.96,
CCOC(=O)N1CCN(C(=O)CN(c2ccc(C)c(C)c2)S(=O)(=O)c2ccccc2)CC1,-0.973,
Cc1ccc(/C(N)=N/OC(=O)Oc2ccccc2)cc1,-15.3,
CN(C)CCOCCP(=O)(c1ccccc1)c1ccccc1,-0.767,
